CYP2C9 activ: human CYP2C9 activators, primary screen, biochemical, luminescence | hit rate 1.4% among 96,000 | recombinant CYP2C9, luciferin-H conversion; stronger effect = higher value; factor 1 = untreated enzyme, 0 = blocked | activation factor at 5 µM;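 active means activation factor of 2 or more for CYP2C9 at a 5 µM dose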
CYP2C9 inhib: blockers of cytochrome P450 2C9 activity – biochemical, luminescence, ADME assay, primary screen; P11712; CYP2C9 Supersomes, luciferin-H conversion; inhibition, % at 5 µM; hit rate 20% among 96,000; AID 777, 2007;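 active means blocking of liver enzyme CYP2C9 beyond about 50% at 5 µM, limit read from the data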
CYP2C19 act: human CYP2C19 activators, primary screen, biochemical, luminescence | recombinant CYP2C19, luciferin-H EGE luminescence; stronger effect = higher value; 0 = fully inhibited enzyme, 1 = untreated enzyme | activation factor at 5 µM | 96,000 tested, under 10 active | AID 1025, 2008;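 active means activation factor of at least 2 at 5 µM in the primary screen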
Pyk2 oligo antag: antagonists of Pyk2 self-association, primary screen, Q293 cells, FERM NanoBiT luminescence, HTS; Protein-tyrosine kinase 2-beta (Homo sapiens), Q14289; stronger effect = lower value; z-score (the deposit names both 25 µM and 10 µM); hit rate 0.83% among 99,000;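 active means Z-score of -3 or lower, scaled per plate to the spread of control and sample wells; inactive means z-score above -3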;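 further: negative z-score means lost luminescence so less FERM oligomerization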
Target sequence (Q14289 whole entry, looked up): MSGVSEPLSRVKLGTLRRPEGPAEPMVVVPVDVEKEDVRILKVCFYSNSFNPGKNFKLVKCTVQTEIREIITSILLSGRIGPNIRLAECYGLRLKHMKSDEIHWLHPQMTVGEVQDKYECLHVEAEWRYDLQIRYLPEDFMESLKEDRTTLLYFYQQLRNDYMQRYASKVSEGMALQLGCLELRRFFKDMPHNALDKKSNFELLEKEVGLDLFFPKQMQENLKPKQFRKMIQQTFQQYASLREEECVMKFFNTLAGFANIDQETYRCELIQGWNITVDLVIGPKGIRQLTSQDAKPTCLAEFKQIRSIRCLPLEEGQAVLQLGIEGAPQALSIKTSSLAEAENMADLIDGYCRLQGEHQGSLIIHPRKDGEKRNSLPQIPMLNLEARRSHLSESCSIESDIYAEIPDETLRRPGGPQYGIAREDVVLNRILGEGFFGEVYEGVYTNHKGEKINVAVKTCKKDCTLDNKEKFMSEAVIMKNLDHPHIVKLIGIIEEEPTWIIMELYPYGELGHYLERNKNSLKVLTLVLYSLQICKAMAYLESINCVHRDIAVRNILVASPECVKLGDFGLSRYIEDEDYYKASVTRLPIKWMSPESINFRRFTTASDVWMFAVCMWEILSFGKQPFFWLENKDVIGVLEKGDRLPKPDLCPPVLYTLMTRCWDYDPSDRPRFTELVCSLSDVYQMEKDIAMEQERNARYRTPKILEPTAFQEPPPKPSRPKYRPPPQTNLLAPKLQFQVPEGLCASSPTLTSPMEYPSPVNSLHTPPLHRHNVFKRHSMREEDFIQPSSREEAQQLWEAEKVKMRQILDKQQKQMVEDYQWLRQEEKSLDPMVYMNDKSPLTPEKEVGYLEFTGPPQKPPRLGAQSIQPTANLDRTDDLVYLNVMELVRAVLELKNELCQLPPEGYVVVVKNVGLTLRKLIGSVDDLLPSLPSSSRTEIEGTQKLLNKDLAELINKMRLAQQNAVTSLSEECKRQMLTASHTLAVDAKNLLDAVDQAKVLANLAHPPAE
CYP2C19 inhib: blockers of cytochrome P450 2C19 activity – biochemical, luminescence, ADME assay, primary screen. inhibition, % at 5 µM. P33261. AID 778, 2007. hit rate 21% among 96,000. CYP2C19 Supersomes, luciferin-H EGE luminescence, 30 min;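 active means CYP2C19 inhibition above a set limit at 5 µM in the primary screen, cut at about 50% in these data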
Of the large screens only hits and unclear results are named; the others gave an inactive call. Sampled rows, rich in hits. Any-hit rate of the full collection: about 28%.

COc1ccc(-n2ncc3c(NCc4ccccn4)ncnc32)cc1	CYP2C9 inhib 53, CYP2C19 inhib 61
CCCOCCOC(=O)C1=C(C)NC(=O)NC1c1cc(Cl)c(O)c(OC)c1 (stereo not drawn)	none
OC(COc1ccc(Cl)c2ccccc12)CN1CCN(c2ccccn2)CC1 (stereo not drawn)	CYP2C9 inhib 59, CYP2C19 inhib 92
O=C1CC2(CCCCC2)Oc2ccc(O)cc21	CYP2C19 inhib 60.0
N#CC1=C(N)OC2=C(C(=O)CCC2)C1CCc1ccccc1 (stereo not drawn)	CYP2C9 inhib 92, CYP2C19 inhib 94
Cc1ccc(NC(=O)CN2CCCN(S(=O)(=O)c3ccc(Br)s3)CC2)cc1	CYP2C19 inhib 91.4
Cc1ccc(-c2nc(CS(=O)CC(=O)NCCC(C)C)c(C)o2)cc1 (stereo not drawn)	CYP2C9 inhib 68 (no result: Pyk2 oligo antag)
COc1ccccc1NC(=O)N(Cc1ccccc1)C1=NCC(C)S1 (stereo not drawn)	CYP2C9 inhib 73
O=S(=O)(NCC1CCCO1)c1cc(Cl)ccc1Cl (stereo not drawn)	CYP2C19 inhib 66
Cc1ccc(NC(=O)c2ccc(CSc3nnc(-c4ccncc4)n3C)cc2)c(C)c1	CYP2C9 inhib 65.8
C=CCNc1sc(C(=O)c2ccc(Br)s2)c(N)c1C#N	CYP2C9 inhib 63
O=C(Nc1nn[nH]n1)C12CC3CC(CC(C3)C1)C2	none
CCOc1cc(S(=O)(=O)NCC2OCCc3ccccc32)c(OCC)cc1-n1cnnn1 (stereo not drawn)	CYP2C9 inhib 50.8
Fc1ccc(C(CCCn2nnc(-c3cccnc3)n2)c2ccc(F)cc2)cc1	CYP2C9 inhib 59, Pyk2 oligo antag -3.7, CYP2C19 inhib 59
CC(/C=C/c1ccccc1)=N\Nc1nc(-c2ccccc2)cs1	none
CCCCc1nc2sc3c(c2c(=O)[nH]1)CCC3	none
CCn1nc(C(=O)OC(C(=O)c2c[nH]c3ccccc23)c2ccccc2)c2ccccc2c1=O (stereo not drawn)	CYP2C9 inhib 73.8
Cc1ccc(N=C2SCCCN2C(=O)c2ccco2)cc1Cl	none
CCN(CC)C(=O)CCc1nc2sc3c(c2c(=O)[nH]1)CCCC3	CYP2C19 inhib 65
O=C1c2ccccc2C(=O)N1CCc1csc(-c2cccc(F)c2)n1	CYP2C9 inhib 52, CYP2C19 inhib 100
Nc1nc2c3ccccc3nc(C3CC3)n2n1	none
Cc1ccc(S(=O)(=O)N(Cc2ccccc2)c2ccccc2C(=O)NCc2ccco2)cc1	CYP2C9 inhib 99
Cc1nc(NC(=O)COC(=O)CCS(=O)(=O)c2ccccc2Cl)c(Cl)cc1Cl	none
O=C(NCc1cccnc1)C1c2ccccc2C(=O)N1C1CCCCCC1 (stereo not drawn)	CYP2C19 inhib 68.1
COc1ccccc1NC(=O)COc1ccc(C(F)(F)F)cc1[N+](=O)[O-]	none (no result: CYP2C9 activ, CYP2C9 inhib, CYP2C19 act, CYP2C19 inhib)
COC(=O)C(c1cc(OC)c(O)c(OC)c1)(N1CCNC(C)C1)C(F)(F)F (stereo not drawn)	none
CC1=C(C)CC(C(=O)N2CCN(Cc3ccccc3)CC2)C(C(=O)O)C1 (stereo not drawn)	none
O=C(Nc1ccn(Cc2c(F)c(F)c(F)c(F)c2F)n1)c1ccc(COc2ccccc2Cl)cc1	CYP2C9 inhib 70
CC(=O)Nc1ccc(S(=O)(=O)NCc2ccc3c(c2)cc(C)n3C)cc1	none (no result: Pyk2 oligo antag)
Cc1c(Br)c([N+](=O)[O-])nn1C(C)C(=O)Nc1c(C)n(C)n(-c2ccccc2)c1=O (stereo not drawn)	none
CN(C)S(=O)(=O)c1ccc(Oc2ccccc2)cc1	CYP2C9 inhib 58.2
COc1ccc(Cn2nc(C)n(N(C)c3ncc(C(F)(F)F)cc3Cl)c2=O)cc1	CYP2C19 inhib 53.2
O=S(=O)(Nc1nccs1)c1cc(Cl)ccc1Cl	none
CCn1c(SCC(=O)OC)nnc1-c1ccncc1	none (no result: CYP2C9 activ, CYP2C9 inhib, CYP2C19 act, CYP2C19 inhib)
CCOC(=O)CCCNC(=O)COc1ccccc1C#N	none
Cc1nn(C(C)c2n[nH]c(=S)n2-c2cccc(Cl)c2)c(C)c1[N+](=O)[O-] (stereo not drawn)	none (no result: CYP2C9 activ, CYP2C9 inhib, CYP2C19 act, CYP2C19 inhib)
COc1ccc(CCNC(=O)CNS(=O)(=O)c2cccs2)cc1OC	CYP2C19 inhib 64.3
CC(C)Sc1nc2c(c(=O)[nH]1)C(c1cccs1)C1=C(CC(C)(C)CC1=O)N2 (stereo not drawn)	CYP2C9 inhib 68 (no result: Pyk2 oligo antag)
O=C(c1ccc(CS(=O)(=O)c2ccc(Br)cc2)o1)N1CCN(C2CCCCC2)CC1	CYP2C9 inhib 77.7 (no result: Pyk2 oligo antag)
COc1ccc(C(=O)Nc2cccc(N(C)S(C)(=O)=O)c2)cc1OC	none
CCc1cccc(NC(=O)CS(=O)Cc2nc(-c3ccc(C)cc3)oc2C)c1 (stereo not drawn)	CYP2C9 inhib 88, CYP2C19 inhib 77 (no result: Pyk2 oligo antag)
COc1cc(C(=O)NCCC(=O)NC2CCCCCCC2)cc(OC)c1OC	CYP2C19 inhib 82.7
C=CCc1cccc2cc(NC(C)=O)c(=O)oc12	CYP2C9 activ 2.8
CC1CCN(C(c2ccc(N(C)C)cc2)c2nnnn2C(C)(C)C)CC1 (stereo not drawn)	CYP2C19 inhib 60
Cc1cccc(C(C)(C)C)c1OCCCCN1CCCC1	none
CCn1c(CSc2nnc(-c3ccc4c(c3)OCO4)o2)nc2cc(S(=O)(=O)N(C)C)ccc21	CYP2C9 inhib 81.1, CYP2C19 inhib 82.7
COc1ccccc1CNC(=O)c1ccc(S(=O)(=O)N2CCCC2)cc1	none
COc1ccc(/C(C#N)=C/c2c(-c3ccc(Cl)cc3)nc3c(C)cccn23)cc1	CYP2C9 inhib 57.2, CYP2C19 inhib 52.0
OC1(c2ccc3c(c2)OCO3)CCN(Cc2ccccn2)CC1	none
Cc1ccccc1N=C(NOCc1ccc(Cl)cc1Cl)c1nonc1N	CYP2C9 inhib 70
CC(NC(=O)/C(C#N)=C/c1cn[nH]c1-c1ccccc1)c1ccccc1 (stereo not drawn)	none
COC(=O)CC1C(=O)NCCN1C(=O)NC1CCCCC1 (stereo not drawn)	none
COc1ccc2nc(SCC(=O)NC(C)C)[nH]c2c1	none
COc1nc(-c2ccccc2)ccc1-c1noc(-c2ccccc2F)n1	none
Cc1cc(C(=O)CSc2nc3ccccc3[nH]2)c(C)n1Cc1ccco1	none (no result: CYP2C9 activ, CYP2C9 inhib, CYP2C19 act, CYP2C19 inhib)
Cc1ccc(S(=O)(=O)N2CCCC2C(=O)Nc2nc3c(s2)CCCC3)cc1 (stereo not drawn)	CYP2C9 inhib 89.8
COc1ccc(C2C(C(C)=O)=C(O)C(=O)N2CCc2c[nH]c3ccccc23)cc1OC (stereo not drawn)	CYP2C9 inhib 89
Cc1ccc2c(C)nc(Nc3nc(CSc4nc5ccccc5[nH]4)cc(=O)[nH]3)nc2c1	none
COc1ccc(C(=O)/C=C/c2ccccc2OC)c(OC(=O)c2ccc([N+](=O)[O-])cc2)c1	Pyk2 oligo antag -3.3 (no result: CYP2C9 activ, CYP2C9 inhib, CYP2C19 act, CYP2C19 inhib)
Cc1cc(C)n2nc(SCn3nnc4ccccc4c3=O)nc2n1	CYP2C19 inhib 72
c1ccc(-n2ncc3c(NCc4cccs4)ncnc32)cc1	CYP2C9 inhib 81, CYP2C19 inhib 60
CCc1cccc(NS(=O)(=O)c2c(C)n[nH]c2C)c1	none (no result: CYP2C9 activ, CYP2C9 inhib, CYP2C19 act, CYP2C19 inhib)
COc1ccc(-n2cnc3cc(NS(=O)(=O)c4ccc(C)cc4)ccc32)cc1	CYP2C9 inhib 98.3, CYP2C19 inhib 91.2
O=c1cc(CN2CCN(C/C=C/c3ccccc3)CC2)c2cc(O)ccc2o1	none
Cc1nnc(NC(=O)CCC(=O)NCc2ccco2)s1	none
Cc1cc(=O)oc2cc(OCC(=O)N3CCOCC3)ccc12	none (no result: CYP2C9 activ, CYP2C9 inhib, CYP2C19 act, CYP2C19 inhib)
CC(C)(C)c1ccc(OCC(O)CSc2ncn[nH]2)cc1 (stereo not drawn)	none
